Assay results as given in PMC7862700, “An all-to-all approach to the identification of sequence-specific readers for epigenetic DNA modifications on cytosine”.

Tests used:
Experiment in all cases: DAPPL (digital affinity profiling via proximity ligation, sequencing); 10 mM Tris-HCl pH 7.5, 50 mM NaCl, 1 mM DTT, 4% glycerol, room temperature, 30 min; GST-TFs on glutathione beads, 16-mer random dsDNA library, 0.1% formaldehyde crosslink after washing; high values mean tight binding
[1] = biological target: T1, FEV (Homo sapiens, UniProt Q99581 1-238); conditions: protein: recombinant; tags: N-terminal GST; dsDNA, one strand shown
T1 sequence: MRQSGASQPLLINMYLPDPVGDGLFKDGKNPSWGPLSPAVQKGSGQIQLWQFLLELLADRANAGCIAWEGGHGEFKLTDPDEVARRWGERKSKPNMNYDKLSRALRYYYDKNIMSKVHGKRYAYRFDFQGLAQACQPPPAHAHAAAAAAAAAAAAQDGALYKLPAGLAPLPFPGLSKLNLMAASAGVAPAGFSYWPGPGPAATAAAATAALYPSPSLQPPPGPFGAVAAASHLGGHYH
How it was run: (§1)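 Sequencing on an Illumina NextSeq500 followed washing, crosslinking with 0.1% formaldehyde, proximity ligation (BsaI/T4 ligase, 1 h, 37 °C) and PCR amplification of pools that had been incubated for 30 min at room temperature with 200 nmole of a random double-stranded 16-mer DNA library in Tris/NaCl/DTT/glycerol buffer. Each pool held DNA-barcoded human transcription factors, expressed in yeast as GST fusions and captured on glutathione beads, plus a tag-only sample. Binding signal is a hexamer's read frequency for a factor divided by its frequency in the tag-only sample.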

[2] = biological target: ETV5 (Homo sapiens, UniProt P41161 1-510); conditions: protein: recombinant; tags: N-terminal GST; dsDNA, one strand shown
How it was run: as §1

[3] = biological target: HSF1 (Homo sapiens, UniProt Q00613 1-529); conditions: protein: recombinant; tags: N-terminal GST; chain copies: 3; dsDNA, one strand shown
How it was run: as §1

[4] = biological target: T2, SPIC (Homo sapiens, UniProt Q8N5J4 1-248); conditions: protein: recombinant; tags: N-terminal GST; dsDNA, one strand shown
T2 sequence: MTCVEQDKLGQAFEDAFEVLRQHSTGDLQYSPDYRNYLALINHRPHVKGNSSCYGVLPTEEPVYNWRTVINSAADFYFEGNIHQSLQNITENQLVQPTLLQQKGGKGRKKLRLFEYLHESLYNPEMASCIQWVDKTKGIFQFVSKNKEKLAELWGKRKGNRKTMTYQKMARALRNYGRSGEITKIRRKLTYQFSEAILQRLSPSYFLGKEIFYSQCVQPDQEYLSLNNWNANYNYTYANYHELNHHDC
How it was run: as §1

[5] = biological target: ELF4 (Homo sapiens, UniProt Q99607 1-663); conditions: protein: recombinant; tags: N-terminal GST; dsDNA, one strand shown
How it was run: as §1

[6] = biological target: T3, ELK4 (Homo sapiens, UniProt P28324-2 1-405); conditions: protein: recombinant; tags: N-terminal GST; dsDNA, one strand shown
T3 sequence: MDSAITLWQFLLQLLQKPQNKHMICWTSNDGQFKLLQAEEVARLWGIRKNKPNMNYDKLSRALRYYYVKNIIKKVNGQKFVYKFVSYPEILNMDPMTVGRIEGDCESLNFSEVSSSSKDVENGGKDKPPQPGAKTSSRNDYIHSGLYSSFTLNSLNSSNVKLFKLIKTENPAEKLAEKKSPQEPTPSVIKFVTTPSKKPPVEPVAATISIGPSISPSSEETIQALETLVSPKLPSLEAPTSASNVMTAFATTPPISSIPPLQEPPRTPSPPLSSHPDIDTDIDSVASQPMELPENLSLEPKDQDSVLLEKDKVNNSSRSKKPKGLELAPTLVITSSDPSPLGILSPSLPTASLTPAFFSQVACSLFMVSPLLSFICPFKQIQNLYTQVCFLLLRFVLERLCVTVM
How it was run: as §1

[7] = biological target: T4, ETV2 (Homo sapiens, UniProt O00321 1-342); conditions: protein: recombinant; tags: N-terminal GST; dsDNA, one strand shown
T4 sequence: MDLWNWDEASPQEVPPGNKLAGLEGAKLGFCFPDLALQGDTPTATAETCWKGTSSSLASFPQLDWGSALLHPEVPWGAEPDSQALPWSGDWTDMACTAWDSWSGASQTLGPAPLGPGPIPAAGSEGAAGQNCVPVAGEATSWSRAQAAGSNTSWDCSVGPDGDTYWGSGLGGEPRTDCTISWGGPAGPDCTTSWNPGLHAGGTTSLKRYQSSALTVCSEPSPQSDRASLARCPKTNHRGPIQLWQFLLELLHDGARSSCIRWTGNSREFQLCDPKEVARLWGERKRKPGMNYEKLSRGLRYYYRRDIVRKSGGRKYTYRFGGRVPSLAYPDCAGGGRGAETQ
How it was run: as §1

[8] = biological target: T5, ELF3 (Homo sapiens, UniProt P78545 1-371); conditions: protein: recombinant; tags: N-terminal GST; dsDNA, one strand shown
T5 sequence: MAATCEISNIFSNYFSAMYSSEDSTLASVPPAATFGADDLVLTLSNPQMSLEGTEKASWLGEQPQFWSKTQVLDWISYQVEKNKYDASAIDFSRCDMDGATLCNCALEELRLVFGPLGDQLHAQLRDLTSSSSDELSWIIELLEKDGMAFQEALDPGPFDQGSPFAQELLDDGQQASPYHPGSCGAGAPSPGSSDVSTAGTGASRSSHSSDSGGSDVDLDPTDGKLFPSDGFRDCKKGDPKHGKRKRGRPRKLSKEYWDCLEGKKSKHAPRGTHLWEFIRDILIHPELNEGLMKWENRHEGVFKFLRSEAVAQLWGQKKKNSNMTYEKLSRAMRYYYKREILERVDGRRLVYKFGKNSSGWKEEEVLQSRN
How it was run: as §1

[9] = biological target: CRX (Homo sapiens, UniProt O43186 1-299); conditions: protein: recombinant; tags: N-terminal GST; dsDNA, one strand shown
How it was run: as §1

[10] = biological target: ETV1 (Homo sapiens, UniProt P50549 1-477); conditions: protein: recombinant; tags: N-terminal GST; dsDNA, one strand shown
How it was run: as §1

Sequence of CRX (O43186 whole entry): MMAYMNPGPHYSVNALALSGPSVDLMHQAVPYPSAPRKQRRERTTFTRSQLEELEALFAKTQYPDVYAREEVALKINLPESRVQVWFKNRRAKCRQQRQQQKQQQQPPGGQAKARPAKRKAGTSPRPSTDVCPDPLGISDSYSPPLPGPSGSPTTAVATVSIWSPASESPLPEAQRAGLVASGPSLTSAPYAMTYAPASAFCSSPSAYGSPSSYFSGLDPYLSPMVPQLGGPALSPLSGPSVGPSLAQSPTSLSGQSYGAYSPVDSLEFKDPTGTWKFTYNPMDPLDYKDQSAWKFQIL
Sequence of ETV1 (P50549 whole entry): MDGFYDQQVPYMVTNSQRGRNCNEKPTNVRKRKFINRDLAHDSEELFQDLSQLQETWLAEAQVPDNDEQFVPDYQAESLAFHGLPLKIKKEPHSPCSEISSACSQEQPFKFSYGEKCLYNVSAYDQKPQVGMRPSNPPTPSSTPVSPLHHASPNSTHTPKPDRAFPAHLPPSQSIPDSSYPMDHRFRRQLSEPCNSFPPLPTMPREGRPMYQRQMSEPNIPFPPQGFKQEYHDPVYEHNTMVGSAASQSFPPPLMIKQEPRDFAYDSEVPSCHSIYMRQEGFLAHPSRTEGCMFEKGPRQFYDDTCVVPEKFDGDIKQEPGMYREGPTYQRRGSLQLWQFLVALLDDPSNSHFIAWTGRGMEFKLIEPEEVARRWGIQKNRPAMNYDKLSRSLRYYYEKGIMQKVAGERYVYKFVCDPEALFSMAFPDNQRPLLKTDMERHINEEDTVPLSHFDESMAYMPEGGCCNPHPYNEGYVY
Sequence of ELF4 (Q99607 whole entry): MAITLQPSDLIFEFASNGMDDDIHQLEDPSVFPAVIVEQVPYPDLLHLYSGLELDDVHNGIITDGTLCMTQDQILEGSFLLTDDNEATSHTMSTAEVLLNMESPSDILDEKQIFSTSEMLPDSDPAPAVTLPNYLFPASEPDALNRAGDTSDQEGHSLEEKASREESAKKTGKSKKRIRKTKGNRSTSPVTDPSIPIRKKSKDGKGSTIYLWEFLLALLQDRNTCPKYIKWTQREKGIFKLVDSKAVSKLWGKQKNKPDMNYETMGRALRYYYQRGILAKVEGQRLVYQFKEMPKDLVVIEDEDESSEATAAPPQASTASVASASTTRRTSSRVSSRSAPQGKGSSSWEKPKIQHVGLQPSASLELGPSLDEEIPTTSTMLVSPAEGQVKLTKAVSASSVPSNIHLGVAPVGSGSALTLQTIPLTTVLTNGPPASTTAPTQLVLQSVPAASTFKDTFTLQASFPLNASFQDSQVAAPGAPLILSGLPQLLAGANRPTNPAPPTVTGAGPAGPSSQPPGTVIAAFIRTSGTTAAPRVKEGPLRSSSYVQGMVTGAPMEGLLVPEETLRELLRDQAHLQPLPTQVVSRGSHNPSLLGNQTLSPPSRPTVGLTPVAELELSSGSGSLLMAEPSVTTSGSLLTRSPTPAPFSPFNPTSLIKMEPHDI
Sequence of HSF1 (Q00613 whole entry): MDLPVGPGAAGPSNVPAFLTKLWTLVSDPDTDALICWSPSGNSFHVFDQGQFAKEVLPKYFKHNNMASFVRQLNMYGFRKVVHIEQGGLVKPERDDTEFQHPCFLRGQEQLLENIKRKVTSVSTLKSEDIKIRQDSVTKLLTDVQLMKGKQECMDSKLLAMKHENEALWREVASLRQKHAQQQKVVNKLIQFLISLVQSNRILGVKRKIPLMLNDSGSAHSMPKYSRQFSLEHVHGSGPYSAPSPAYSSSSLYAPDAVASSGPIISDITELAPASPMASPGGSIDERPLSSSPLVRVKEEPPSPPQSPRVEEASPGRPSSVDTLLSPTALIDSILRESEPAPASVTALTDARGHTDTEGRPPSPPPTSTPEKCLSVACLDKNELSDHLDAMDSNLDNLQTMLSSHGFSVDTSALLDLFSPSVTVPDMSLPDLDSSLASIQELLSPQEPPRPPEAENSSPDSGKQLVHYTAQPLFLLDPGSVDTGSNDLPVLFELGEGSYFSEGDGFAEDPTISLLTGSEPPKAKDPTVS
Sequence of ETV5 (P41161 whole entry): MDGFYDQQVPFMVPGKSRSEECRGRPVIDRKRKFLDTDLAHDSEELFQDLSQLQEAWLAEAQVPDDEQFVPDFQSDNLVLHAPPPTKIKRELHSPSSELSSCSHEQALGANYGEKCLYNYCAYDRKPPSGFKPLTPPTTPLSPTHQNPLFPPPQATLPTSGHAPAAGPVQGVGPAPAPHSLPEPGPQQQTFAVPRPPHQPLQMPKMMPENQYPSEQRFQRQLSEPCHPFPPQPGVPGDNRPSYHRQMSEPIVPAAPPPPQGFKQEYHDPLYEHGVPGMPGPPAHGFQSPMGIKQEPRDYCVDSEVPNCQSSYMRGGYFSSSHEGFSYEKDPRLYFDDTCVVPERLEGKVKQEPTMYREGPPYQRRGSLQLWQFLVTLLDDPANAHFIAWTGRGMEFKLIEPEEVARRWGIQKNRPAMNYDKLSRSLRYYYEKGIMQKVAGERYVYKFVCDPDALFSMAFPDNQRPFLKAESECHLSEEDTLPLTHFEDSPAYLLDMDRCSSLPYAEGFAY

## TTCAGG
[1]
  binding signal: 1.05 fold enrichment (6-mer frequency, TF over GST control)
[2]
  binding signal: 1.13 fold enrichment (6-mer frequency, TF over GST control)
[3]
  binding signal: 1.22 fold enrichment (6-mer frequency, TF over GST control)
[4]
  binding signal: 1.13 fold enrichment (6-mer frequency, TF over GST control)
[5]
  binding signal: 1.11 fold enrichment (6-mer frequency, TF over GST control)
[6]
  binding signal: 1.19 fold enrichment (6-mer frequency, TF over GST control)
[7]
  binding signal: 1.14 fold enrichment (6-mer frequency, TF over GST control)
[8]
  binding signal: 1.07 fold enrichment (6-mer frequency, TF over GST control)
[9]
  binding signal: 1.01 fold enrichment (6-mer frequency, TF over GST control)
[10]
  binding signal: 1.15 fold enrichment (6-mer frequency, TF over GST control)

## CTTCCT
[1]
  binding signal: 2.94 fold enrichment (6-mer frequency, TF over GST control)
[2]
  binding signal: 3.4 fold enrichment (6-mer frequency, TF over GST control)
[3]
  binding signal: 1.4 fold enrichment (6-mer frequency, TF over GST control)
[4]
  binding signal: 3.47 fold enrichment (6-mer frequency, TF over GST control)
[5]
  binding signal: 2.83 fold enrichment (6-mer frequency, TF over GST control)
[6]
  binding signal: 2.83 fold enrichment (6-mer frequency, TF over GST control)
[7]
  binding signal: 3.38 fold enrichment (6-mer frequency, TF over GST control)
[8]
  binding signal: 2.95 fold enrichment (6-mer frequency, TF over GST control)
[9]
  binding signal: 1.19 fold enrichment (6-mer frequency, TF over GST control)
[10]
  binding signal: 3.18 fold enrichment (6-mer frequency, TF over GST control)

## AGCACT
[1]
  binding signal: 1.51 fold enrichment (6-mer frequency, TF over GST control)
[2]
  binding signal: 1.37 fold enrichment (6-mer frequency, TF over GST control)
[3]
  binding signal: 1.19 fold enrichment (6-mer frequency, TF over GST control)
[4]
  binding signal: 1.32 fold enrichment (6-mer frequency, TF over GST control)
[5]
  binding signal: 1.44 fold enrichment (6-mer frequency, TF over GST control)
[6]
  binding signal: 1.31 fold enrichment (6-mer frequency, TF over GST control)
[7]
  binding signal: 1.46 fold enrichment (6-mer frequency, TF over GST control)
[8]
  binding signal: 1.26 fold enrichment (6-mer frequency, TF over GST control)
[9]
  binding signal: 1.18 fold enrichment (6-mer frequency, TF over GST control)
[10]
  binding signal: 1.36 fold enrichment (6-mer frequency, TF over GST control)

## ACATAA
[1]
  binding signal: 1.04 fold enrichment (6-mer frequency, TF over GST control)
[2]
  binding signal: 1.13 fold enrichment (6-mer frequency, TF over GST control)
[3]
  binding signal: 1.2 fold enrichment (6-mer frequency, TF over GST control)
[4]
  binding signal: 1.19 fold enrichment (6-mer frequency, TF over GST control)
[5]
  binding signal: 1.09 fold enrichment (6-mer frequency, TF over GST control)
[6]
  binding signal: 1.14 fold enrichment (6-mer frequency, TF over GST control)
[7]
  binding signal: 1.15 fold enrichment (6-mer frequency, TF over GST control)
[8]
  binding signal: 1.17 fold enrichment (6-mer frequency, TF over GST control)
[9]
  binding signal: 1.34 fold enrichment (6-mer frequency, TF over GST control)
[10]
  binding signal: 1.07 fold enrichment (6-mer frequency, TF over GST control)

## TTGTAA
[1]
  binding signal: 1.2 fold enrichment (6-mer frequency, TF over GST control)
[2]
  binding signal: 1.35 fold enrichment (6-mer frequency, TF over GST control)
[3]
  binding signal: 1.4 fold enrichment (6-mer frequency, TF over GST control)
[4]
  binding signal: 1.31 fold enrichment (6-mer frequency, TF over GST control)
[5]
  binding signal: 1.24 fold enrichment (6-mer frequency, TF over GST control)
[6]
  binding signal: 1.36 fold enrichment (6-mer frequency, TF over GST control)
[7]
  binding signal: 1.36 fold enrichment (6-mer frequency, TF over GST control)
[8]
  binding signal: 1.44 fold enrichment (6-mer frequency, TF over GST control)
[9]
  binding signal: 1.62 fold enrichment (6-mer frequency, TF over GST control)
[10]
  binding signal: 1.31 fold enrichment (6-mer frequency, TF over GST control)

## AAGATG
[1]
  binding signal: 1.01 fold enrichment (6-mer frequency, TF over GST control)
[2]
  binding signal: 1.14 fold enrichment (6-mer frequency, TF over GST control)
[3]
  binding signal: 1.19 fold enrichment (6-mer frequency, TF over GST control)
[4]
  binding signal: 1.1 fold enrichment (6-mer frequency, TF over GST control)
[5]
  binding signal: 1.24 fold enrichment (6-mer frequency, TF over GST control)
[6]
  binding signal: 1.22 fold enrichment (6-mer frequency, TF over GST control)
[7]
  binding signal: 1.13 fold enrichment (6-mer frequency, TF over GST control)
[8]
  binding signal: 1.19 fold enrichment (6-mer frequency, TF over GST control)
[9]
  binding signal: 1.27 fold enrichment (6-mer frequency, TF over GST control)
[10]
  binding signal: 1.12 fold enrichment (6-mer frequency, TF over GST control)

## CCTTAC
[1]
  binding signal: 1.21 fold enrichment (6-mer frequency, TF over GST control)
[2]
  binding signal: 1.36 fold enrichment (6-mer frequency, TF over GST control)
[3]
  binding signal: 1.15 fold enrichment (6-mer frequency, TF over GST control)
[4]
  binding signal: 1.22 fold enrichment (6-mer frequency, TF over GST control)
[5]
  binding signal: 1.38 fold enrichment (6-mer frequency, TF over GST control)
[6]
  binding signal: 1.13 fold enrichment (6-mer frequency, TF over GST control)
[7]
  binding signal: 1.33 fold enrichment (6-mer frequency, TF over GST control)
[8]
  binding signal: 1.34 fold enrichment (6-mer frequency, TF over GST control)
[9]
  binding signal: 1.17 fold enrichment (6-mer frequency, TF over GST control)
[10]
  binding signal: 1.21 fold enrichment (6-mer frequency, TF over GST control)

## AATACC
[1]
  binding signal: 1.23 fold enrichment (6-mer frequency, TF over GST control)
[2]
  binding signal: 1.13 fold enrichment (6-mer frequency, TF over GST control)
[3]
  binding signal: 1.19 fold enrichment (6-mer frequency, TF over GST control)
[4]
  binding signal: 1.15 fold enrichment (6-mer frequency, TF over GST control)
[5]
  binding signal: 1.1 fold enrichment (6-mer frequency, TF over GST control)
[6]
  binding signal: 1.11 fold enrichment (6-mer frequency, TF over GST control)
[7]
  binding signal: 1.17 fold enrichment (6-mer frequency, TF over GST control)
[8]
  binding signal: 1.12 fold enrichment (6-mer frequency, TF over GST control)
[9]
  binding signal: 1.44 fold enrichment (6-mer frequency, TF over GST control)
[10]
  binding signal: 1.22 fold enrichment (6-mer frequency, TF over GST control)
